G9a inh = qHTS Assay for Inhibitors of Histone Lysine Methyltransferase G9a; Histone-lysine N-methyltransferase EHMT2 (Homo sapiens), Q96KQ7; G9a H3K9 monomethylation, AlphaScreen, 2 h; Potency, µM (doses to about 102 µM), for the others: at the top dose activity, negative = inhibition, usual class: inhibitors; 8.8% of 350,000 active; note: % is set by controls: 0 for no effect and ±100 for the full control effect; nearly all actives have a fitted effect of over 75% in size
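Step 1: enzyme (final 20 nM) with compound, 15 min RT. Step 2: substrate peptide 500 nM and SAM 20 uM, 2 h RT. Step 3: anti-H3K9me1 antibody and AlphaScreen beads, 10 min, then plate read.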
JMJD2A Tudor inh = qHTS Assay for Inhibitors of JMJD2A-Tudor Domain; Lysine-specific demethylase 4A (Homo sapiens), O75164; AlphaScreen JMJD2A-Tudor / H3K4me3 peptide binding; Potency, µM (titrated, usually from 114 µM), inactives show at the top dose activity change, negative = inhibition, usual class: inhibitors; 4.4% of 390,000 active; AID 504339, 2011; note: % is set by controls: 0 for no effect and ±100 for the full control effect; nearly all actives have a fitted effect of over 50% in size
HP1b binding inh = HTS for Inhibitors of HP1-beta Chromodomain Interactions with Methylated Histone Tails; 0.56% of 390,000 active; Potency, µM (series often up to 114 µM), for the others: at the highest dose activity change, negative = inhibition, actives largely listed as inhibitors; Chromobox protein homolog 1 (Homo sapiens), P83916; AlphaScreen HP1-beta / biotin-H3K9me3 peptide binding; note: nearly all actives have a fitted effect of over 70% in size
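HP1-beta protein (50 nM final) preincubated 30 min at room temperature with biotinylated H3(1-18)K9me3 peptide (50 nM) in PBS pH 7.4, 0.01% Tween-20, then compound added for 30 min. AlphaScreen streptavidin donor/nickel chelate acceptor beads (10 ug/mL final), 30 min dark, luminescence read.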
BAZ2B inh = qHTS Assay for Inhibitors of BAZ2B. AlphaScreen BAZ2B-H3K14Ac peptide displacement. Potency, µM (doses to about 114 µM), for the others: at the top dose activity change, negative = inhibition, most hits filed as inhibitors. 4.4% of 360,000 active. AID 504333, 2011; note: % is set by controls: 0 for no effect and ±100 for the full control effect; nearly all actives have a fitted effect of over 60% in size
Target sequence (Q9UIF8 whole entry, looked up): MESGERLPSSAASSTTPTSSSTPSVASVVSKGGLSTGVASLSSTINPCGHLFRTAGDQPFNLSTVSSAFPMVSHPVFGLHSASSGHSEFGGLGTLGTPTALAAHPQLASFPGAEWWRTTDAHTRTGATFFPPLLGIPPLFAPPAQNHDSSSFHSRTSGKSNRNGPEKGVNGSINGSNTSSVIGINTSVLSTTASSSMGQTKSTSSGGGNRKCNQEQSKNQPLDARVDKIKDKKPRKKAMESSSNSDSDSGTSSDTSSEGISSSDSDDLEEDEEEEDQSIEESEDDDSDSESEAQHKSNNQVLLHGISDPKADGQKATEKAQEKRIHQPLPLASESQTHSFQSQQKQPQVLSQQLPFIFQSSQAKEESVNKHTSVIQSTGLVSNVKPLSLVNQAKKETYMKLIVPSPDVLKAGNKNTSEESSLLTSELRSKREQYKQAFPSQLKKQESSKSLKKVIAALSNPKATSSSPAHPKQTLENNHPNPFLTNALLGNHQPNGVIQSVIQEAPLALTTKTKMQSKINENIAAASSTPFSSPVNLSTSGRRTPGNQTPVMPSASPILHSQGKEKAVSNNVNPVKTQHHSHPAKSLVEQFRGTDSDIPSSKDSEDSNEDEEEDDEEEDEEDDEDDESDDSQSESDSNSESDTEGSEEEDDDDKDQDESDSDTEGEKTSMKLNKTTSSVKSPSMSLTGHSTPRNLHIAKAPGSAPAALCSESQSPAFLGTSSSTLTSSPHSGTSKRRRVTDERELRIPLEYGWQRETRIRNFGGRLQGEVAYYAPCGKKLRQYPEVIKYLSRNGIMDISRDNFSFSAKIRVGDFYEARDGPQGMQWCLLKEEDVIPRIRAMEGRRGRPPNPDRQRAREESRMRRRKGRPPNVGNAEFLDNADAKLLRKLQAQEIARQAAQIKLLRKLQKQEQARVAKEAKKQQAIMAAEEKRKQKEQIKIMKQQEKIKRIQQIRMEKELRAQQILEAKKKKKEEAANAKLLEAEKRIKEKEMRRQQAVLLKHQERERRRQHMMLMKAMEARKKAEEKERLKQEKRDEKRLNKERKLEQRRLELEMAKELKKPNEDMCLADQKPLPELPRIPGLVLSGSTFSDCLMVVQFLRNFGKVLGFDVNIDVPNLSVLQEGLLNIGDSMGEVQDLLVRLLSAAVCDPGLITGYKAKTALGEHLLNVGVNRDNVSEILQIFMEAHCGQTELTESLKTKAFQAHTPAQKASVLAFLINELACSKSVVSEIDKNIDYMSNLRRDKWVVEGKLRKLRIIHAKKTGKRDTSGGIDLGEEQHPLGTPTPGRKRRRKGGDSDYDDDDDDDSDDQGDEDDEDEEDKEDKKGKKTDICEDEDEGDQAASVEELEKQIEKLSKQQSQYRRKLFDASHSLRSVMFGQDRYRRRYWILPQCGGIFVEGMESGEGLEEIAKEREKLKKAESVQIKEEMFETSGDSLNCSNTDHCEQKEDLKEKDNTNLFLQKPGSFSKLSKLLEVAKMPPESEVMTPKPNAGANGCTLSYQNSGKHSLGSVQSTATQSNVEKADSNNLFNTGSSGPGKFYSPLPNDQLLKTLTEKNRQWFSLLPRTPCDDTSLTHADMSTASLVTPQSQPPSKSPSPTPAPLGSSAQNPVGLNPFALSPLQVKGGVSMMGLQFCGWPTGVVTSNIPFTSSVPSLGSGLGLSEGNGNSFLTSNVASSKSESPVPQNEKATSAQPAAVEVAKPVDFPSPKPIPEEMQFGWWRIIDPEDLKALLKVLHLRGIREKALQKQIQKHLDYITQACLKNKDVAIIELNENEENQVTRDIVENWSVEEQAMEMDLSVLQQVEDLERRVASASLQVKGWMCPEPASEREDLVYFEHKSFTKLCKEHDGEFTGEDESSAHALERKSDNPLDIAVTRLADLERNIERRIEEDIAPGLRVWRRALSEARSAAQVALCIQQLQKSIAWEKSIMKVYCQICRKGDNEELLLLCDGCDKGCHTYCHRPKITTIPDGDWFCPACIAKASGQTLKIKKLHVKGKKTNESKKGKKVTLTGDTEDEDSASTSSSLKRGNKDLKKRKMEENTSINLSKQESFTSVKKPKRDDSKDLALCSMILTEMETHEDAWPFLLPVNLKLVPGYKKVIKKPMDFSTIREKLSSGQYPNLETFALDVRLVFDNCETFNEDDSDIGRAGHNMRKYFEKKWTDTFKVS
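AlphaScreen displacement of biotin-H3(5-23)K14Ac peptide (50 nM final) from BAZ2B (50 nM final) in PBS pH 7.4, 0.01% Tween-20; complex preformed 30 min RT, then compounds (top 110 uM) 30 min RT, beads 20 min dark.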
12-LOX inh = Primary qHTS assay for inhibitors of human arachidonate 12S-lipoxygenase (ALOX12): Round 2. Polyunsaturated fatty acid lipoxygenase ALOX12 (Homo sapiens), P18054. purified 12hLO, xylenol orange hydroperoxide absorbance. Potency, µM (highest dose often 108 µM), for inactives: top-dose activity change, negative = inhibition, most hits filed as inhibitors. 1.1% of 580,000 active. AID 1671190, 2021; note: % is set by controls: 0 for no effect and ±100 for the full control effect
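Purified human 12hLO (150 nM final) in 25 mM Hepes, 0.01% Triton X-100, pH 7.0 was preincubated 15 min at room temperature with compound. Then 40 uM arachidonic acid was added, 30 min. Hydroperoxide was read by Fe-XO absorbance ratio 573/405 nm.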
PLK1 PBD inh = qHTS for Inhibitors of PLK1-PDB (polo-like kinase 1 - polo-box domain): Primary Screen; Potency, µM, for inactives: max response, negative = inhibition, most hits filed as inhibitors; Plk1 PBD binding of FITC phosphopeptide, fluorescence polarization; 2.8% of 360,000 active; note: series mostly up to about 57 µM; % is set by controls: 0 for no effect and ±100 for the full control effect; nearly all actives have a fitted effect of over 65% in size
* hit, by the source's call; i = inactive; ? = inconclusive; / = not tested or not shown; [ ] = another dose, or the depositor's remark. An excerpt weighted towards active compounds, which were near 9% of everything screened. Calls come from the whole dose curve; as a rule, active = well fitted curve in the direction sought with a large enough effect; inconclusive = small, poorly fitted or top-dose-only effect, or another doubt; inactive = no such curve, though single readings can be large; an effect the other way counts as inactive or inconclusive. Potency is the fitted concentration of half-maximal effect.

SMILES	G9a inh	JMJD2A Tudor inh	HP1b binding inh	BAZ2B inh	12-LOX inh	PLK1 PBD inh
COc1ccc(C)cc1Nc1n[n+](-c2ccccc2)c(-c2ccc(SC)cc2)s1	45µM*	?	-7%	56µM*	?	-26%
C=CCc1c(C)nc(N2CCSCC2)[nH]c1=O	6%[59 µM]	?	-2%	-2%	?	27µM*
O=C(O)CCNC(=O)OCC1c2ccccc2-c2ccccc21	18%[2.33 µM]	10%	38%	101%	?	-4%
CSc1nc2c(=S)[nH]c(=S)[nH]c2s1	/	/	/	/	14µM*	21µM*
CC1CCN(c2c(NCC3CCC(C(=O)Nc4ccccn4)CC3)c(=O)c2=O)CC1 (configuration not stated)	-9%	-1%	28%	-5%	12%[57.4 µM]	0%
CCN1c2cc(C(=O)Nc3cc(C)ccc3C)ccc2C(=O)N2CCCCCC21 (configuration not stated)	/	/	/	/	-2%	/
CC(=O)Nc1ccc(C(=O)OCC(=O)N2CC3(C)CC2CC(C)(C)C3)cc1 (configuration not stated)	/	-10%	34%[57 µM]	/	-19%	-1%
COCCNC(=O)/C(C#N)=C/c1cc(Br)c(O)c(OC)c1	14µM*	-9%	1%	-12%	63%	3%
CCOc1ccc(-c2nnc(SCc3nc4ccccc4[nH]3)n2N)cc1	?	89µM*	43%	?	-7%	2%
COC(=O)[C@H](CCSC)NC(=O)Nc1cc(OC)cc(OC)c1	-6%	0%	14%	-38%	-80%	-2%
Cn1c(N)c(C(=O)Nc2ccccc2F)sc1=S	50µM*	-33%	?	-33%	20%	-23%
CNNC(=S)NCCC1=CCCCC1	?	-11%	54%	-10%	-8%	2%
Cc1cc(C)c(NC(=O)CNC(=O)c2cc(C3CC3)nn2-c2ccccc2)c(C)c1	10%[59 µM]	-9%	16%	13%	59%	-4%
COC(=O)c1c(-c2ccccc2)csc1N	?	-15%[57.1 µM]	?	?	?	11µM*
O=C(NCCSc1ccc(Br)cc1)c1ccccc1	52%	?	19%	-2%	-3%	27µM*
O=C(O)C[C@@H]1CCN(C(=O)c2ccnc(Cl)c2)C[C@@H]1CCN1CCN(c2ccc(F)cc2)CC1	/	/	/	/	45%	/
C/C(=C\C=C(C#N)C#N)c1cc(C#N)c(N)o1	20µM*	?	?	25µM*	?	108%
COc1cc(/C=C2\SC(=Nc3c(C)n(C)n(-c4ccccc4)c3=O)NC2=O)ccc1O	-18%[59 µM]	-7%	17%	-33%	?	34%
Cc1cc(=O)oc2cc(OS(=O)(=O)/C=C/c3ccccc3)ccc12	/	/	/	/	30%	/
COc1cccc(-c2ncc3ccccn23)c1	7.1µM*	3.5µM*	16µM*	35µM*	?	1%
Cc1ccc(C)c(/C=C/c2onc(C)c2S(=O)(=O)N2CCCC(C(=O)NC(C)(C)C)C2)c1 (configuration not stated)	/	/	/	/	-17%	/
CC(C)c1ccc(C2C(C#N)=C(N)N3C(=C2C#N)Sc2ccccc23)cc1 (configuration not stated)	35µM*	/	/	-10%[57.1 µM]	/	/
Cc1onc(-c2ccccc2)c1C(=O)N/N=C/c1cc(Br)c(O)c(Br)c1	?	-10%	30%	?	i	-1%
CCCOc1ccc(-c2c(=O)n(O)c3ccccc3[n+]2[O-])cc1	9%[0.501 µM]	56µM*	-18%	?	?	-21%
O=c1c2ccccc2oc2nc(-c3ccco3)n(Cc3ccccc3)c(=O)c12	?	-14%	20%	56µM*	-10%	-16%
SMILES	G9a inh	JMJD2A Tudor inh	HP1b binding inh	BAZ2B inh	12-LOX inh	PLK1 PBD inh
O=C(Nc1ccc(F)cc1F)Nc1ccc(F)cc1F	16%	-3%	22%	-20%	-22%	-2%
Nc1nc(CN2CCC(Cc3ccccc3)CC2)nc(Nc2ccccc2)n1	-13%[12.7 µM]	?	15%	-37%	?	-1%
CCOC(=O)c1sc2ccccc2c1S(=O)(=O)N1CCN(c2cccc(OC)c2)CC1	-41%[59 µM]	-24%	17%	?	-30%	/
Cc1ccccc1NC(=O)CSc1ncnc2ccccc12	/	/	/	/	-7%	/
Oc1c(CN2CCCC(C(F)(F)F)C2)cc(Cl)c2ccccc12 (configuration not stated)	40µM*	-24%	-2%	-29%	16µM*	-9%
O=C(c1cccc(NS(=O)(=O)c2ccc(F)c(F)c2)c1)N1CCN(C(c2ccccc2)c2ccccc2)CC1	50µM*	-34%[57.1 µM]	15%	-5%	2%	-22%
CC(C)OC(=O)CC1NCCNC1=O (configuration not stated)	/	/	/	/	30%	/
O=C(Nc1nc2ccsc2c(=O)s1)C1CCC1	1%	4%	27%	-12%	45%	6%
COc1cccc(/C=N/n2c(-c3cccs3)n[nH]c2=S)c1	?	50µM*	-3%	?	?	-15%
CC(=O)Nc1nc(C(=O)O)cs1	22µM*	4µM*	?	32µM*	?	-3%
Cc1nc2cc(NC(=O)c3ccccc3C(F)(F)F)ccc2o1	/	/	/	/	-2%	/
O=C(Nc1cccc(C(F)(F)F)c1)Oc1ccc(Cl)c2cccnc12	132%	40µM*	3%[57 µM]	18µM*	?	-8%
Cc1ccc(-c2noc(-c3ccccc3C(=O)NCc3ccco3)n2)cc1	6%	-8%	18%	-15%	?	-10%
CC(C)C(C)(C#N)NC(=O)CSc1nc2scc(-c3ccco3)c2c(=O)n1-c1ccccc1 (configuration not stated)	45µM*	-3%[11.4 µM]	50%	-11%	?	-17%
COc1cccc(-c2ccc3c(c2)N(Cc2ccc(F)cc2)C(=O)C(C)S3)c1 (configuration not stated)	/	/	/	/	?	5%
Cc1cc(O)c(/C=N/Nc2ccccc2)c(=O)o1	?	8.9µM*	3%	?	?	-5%
Fc1ccc(COc2cccc(CNC3CC3)c2)cc1	/	/	/	/	-12%	/
Cc1cc(S(=O)(=O)Nc2ccc(N(C)C)cc2)c(C)s1	?	50µM*	-18%	45µM*	?	0%

Compound activity from PubChem.
